# From PubChem BioAssay (NCI)
# About 83,000 compounds went through this panel and 20% of them were active in at least one assay; those are over-represented in the sample as a whole.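 Treatment: one concentration, 48 hours, 96-well format. Scoring: percent growth, with anything below 10 considered active.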 Active and inactive are the calls of the source.
# System: HL-60(TB) leukemia
# Test: NCI-60 one-dose screen, 48 h (100 = growth as untreated, 0 = no growth, -100 = all killed)
# Conditions: 10 µM unless noted
row,Compound,growth
1,CN1CCN(c2ccc(Nc3nc(NCCNC(=O)c4ccc(F)cc4)c4sccc4n3)cc2)CC1,34.3% (inactive)
2,c1n[nH]cc1-c1nc2ccc3[nH]ncc3c2c2c1CCCC2,22.5% (inactive)
3,Cc1ccc(-c2cc(-c3ccc(N(C)C)cc3)n3c(n2)nc2ccccc23)cc1,67.1% (inactive)
4,CC(=O)c1sc(Nc2cccc(Nc3nc(C)c(C)s3)c2)nc1C,34.2% (inactive)
5,Oc1ccc(CSc2nnc(-c3ccc(Br)cc3)n2-c2ccccc2)c2cccnc12,27.5% (inactive)
6,CC(=O)Oc1ccccc1C(=O)Nc1cc(C(C)C)ccc1C,-28.4% (active)
7,C#CCC#CCN1CCC[C@H]1C(=O)NCC(=O)OC,105% (inactive)
8,Cc1ccc(-c2cc(-c3cccc4ccccc34)n3c(n2)nc2ccccc23)cc1,7.27% (active)
9,COc1ccc2c(c1)c(CC(=O)[Se]CCC#N)c(C)n2C(=O)c1ccc(Cl)cc1,-43.8% (active)
10,CS(=O)(=O)c1ccc(-c2nn(-c3ccccc3)cc2/C=N/NC(=O)c2nc(N)n[nH]2)cc1,76.8% (inactive)
11,C#Cc1nc(/C=C/CCCCCCC(=O)NO)cs1,-64.8% (active)
12,CC1(C)CC[C@]2(C(=O)N3CCOCC3)CC[C@]3(C)C(=CC[C@@H]4[C@@]5(C)C/C(=C/c6ccco6)C(=O)C(C)(C)[C@@H]5CC[C@]43C)[C@@H]2C1,57.2% (inactive)
13,CC(C)(C)CC(C)(C)n1nnnc1C(Nc1ccccc1)c1cc2cccc3ccc4cccc1c4c32 (stereo not given),101% (inactive)
14,CN1CCN(c2ccc(Nc3nc(NCCCNS(=O)(=O)c4ccccc4)c4sccc4n3)cc2)CC1,-32.9% (active)
15,N#C/C(=C\c1ccc(-c2ccc(Cl)c(Cl)c2)o1)C(=O)Nc1ncc(Cc2ccc(Cl)cc2)s1,51.5% (inactive)
16,NS(=O)(=O)c1ccc(CCn2c(-c3ccc(C(=O)O)cc3)nc(-c3ccccc3)c2-c2ccccc2)cc1,101% (inactive)
17,COc1ccc(Cn2cc3c(c2-c2ccccc2)CCCc2cnoc2-3)cc1,6.55% (active)
18,CCCCCC[n+]1ccc(SCC(=O)n2ccc3ccccc32)c2ccccc21,74.8% (inactive)
19,CN1CCN(Cc2ccc(NC(=O)c3cncc(C#Cc4cnc5ccc(N)nn45)c3)cc2C(F)(F)F)CC1,2.82% (active)
20,CC(C)=CCc1c2c(c(O)c3c1O[C@]14C(=C[C@@H]5C[C@H]1C(C)(C)O[C@@]4(C/C=C(/C)C(=O)O)C5=O)C3=O)CC(O)C(C)(C)O2 (stereo not given in full),-17.2% (active)

row,Compound,growth
1,NS(=O)(=O)c1ccc(Nc2nc(N/N=C/c3ccc(F)cc3)nc(Nc3ccccc3)n2)cc1,60.4% (inactive)
2,Cc1ccc(/C=C/CC(=O)Nc2ccc(C(=O)Nc3ccc(F)cc3N)cc2)cn1,8.39% (active)
3,CN(C)c1cccc2c(S(=O)(=O)Nc3cccc(-c4csc(NC(=O)CCCCCN5CCN(CCO)CC5)n4)c3)cccc12,74.8% (inactive)
4,CC(=C(c1ccc(OCCN2CCCC2)cc1)c1ccc(OCCN2CCCC2)cc1)c1ccc(Cl)cc1,-53.7% (active)
5,CCNCc1c(-c2cccc(OC(F)(F)F)c2)[nH]c2ccc(N3CCCC3)cc2c1=O,-8.31% (active)
6,CS(=O)(=O)c1ccc(-c2nn(-c3ccccc3)cc2/C=C/C(=O)c2ccc(Br)cc2)cc1,51.9% (inactive)
7,O=C(Nc1ccccc1)Nc1nc2ccc([N+](=O)[O-])cc2s1,-35.9% (active)
8,Nc1ccccc1NC(=O)c1ccc(NC(=O)C/C=C/c2cccnc2)cn1,8.93% (active)
9,Clc1ccc2oc3c(OCCCn4ccnc4)c4ccccc4nc3c2c1,73.1% (inactive)
10,CC1=N[C@@H]2CN(C(=O)OC(C)(C)C)C[C@@H]2n2c1cc1ccccc1c2=O,99.9% (inactive)
11,Cc1ccc2c(c1)C(=O)/C(=C/c1cccc(F)c1)S2,98.9% (inactive)
12,CCOC(=O)c1c(Nc2ccccc2)nn2c(N)c(C#N)c(-c3ccccc3)nc12,70.9% (inactive)
13,O=C(COc1ccc(/C=C2\C(=O)Nc3cc(Cl)ccc32)cc1)Nc1ccc(Cl)cc1,61% (inactive)
14,NC(=O)c1c(NC(=O)c2ccccc2C(F)(F)F)sc2c1CCC(=O)C2,1.97% (active)
15,Clc1ccc2[nH]cc(-c3nn4cc(-c5ccncc5)nc4s3)c2c1,89.8% (inactive)
16,O=c1[nH]c(CNc2ccc(NCc3c(-c4ccccc4)no[n+]3[O-])cc2)nc2c1cnn2-c1ccccc1,63.1% (inactive)
17,C=C1CC[C@@H]2[C@](C)(CO)[C@H](O)CC[C@@]2(C)[C@@H]1C/C(O)=C1\CCOC1=O,95.3% (inactive)
18,O=C(CN1CCN(c2cc(=O)n(-c3ccccc3)c3ccccc23)CC1)Nc1nc(-c2ccccc2)cs1,37.1% (inactive)
19,O=C1[C@@H]2Cc3c([nH]c4ccccc34)[C@@H](c3ccc(Cl)cc3)N2C(=O)CN1C1CCN(Cc2c(F)cccc2F)CC1,0.352% (active)
20,COc1ccc(-c2nc3ccc(-c4nnc(SCC(=O)Nc5ccc(C(=O)/C=C/c6ccccc6)cc5)o4)cc3[nH]2)cc1OC,100% (inactive)
